“And” between values parts separate entries of the source, which are not always exact repeats. Equal entries are not always repeated. Some compounds were tested as several samples or in several runs, with calls that do not always agree. The source made the active and inactive calls. Rule for the calls: active = hit-call score of the fitted dose curve at least 0.9, where 1 is the maximum; inactive = score below 0.9.

One may read the AC50 as the concentration at which the activity in the assay is half-maximal.

E-selectin (Homo sapiens), sequence (P16581 whole entry, looked up): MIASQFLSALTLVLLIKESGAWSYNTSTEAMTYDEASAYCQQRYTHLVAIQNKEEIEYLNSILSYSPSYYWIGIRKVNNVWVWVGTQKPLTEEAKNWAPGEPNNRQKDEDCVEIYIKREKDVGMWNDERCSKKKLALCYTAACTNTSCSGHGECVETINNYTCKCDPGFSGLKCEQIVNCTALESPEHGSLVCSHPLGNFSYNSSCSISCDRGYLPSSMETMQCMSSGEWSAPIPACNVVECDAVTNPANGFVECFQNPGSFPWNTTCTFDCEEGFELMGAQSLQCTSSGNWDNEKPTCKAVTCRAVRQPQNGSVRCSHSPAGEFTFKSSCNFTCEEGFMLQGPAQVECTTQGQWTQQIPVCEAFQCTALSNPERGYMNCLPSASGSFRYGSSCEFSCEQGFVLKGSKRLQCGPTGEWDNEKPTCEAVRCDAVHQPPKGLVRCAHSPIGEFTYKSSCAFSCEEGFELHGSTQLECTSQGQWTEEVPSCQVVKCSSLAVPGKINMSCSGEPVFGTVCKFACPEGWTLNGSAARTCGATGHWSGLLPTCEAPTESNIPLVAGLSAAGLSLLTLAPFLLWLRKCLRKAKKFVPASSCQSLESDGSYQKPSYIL

Read-out in the first assay: E-selectin (Homo sapiens) (UniProt P16581)
The assay is described as follows: BSK_LPS_Eselectin: BioMAP Diversity Plus: LPS Assay for Eselectin Biomarker Activity (AID 2283077). The note with it: primary human HUVEC with PBMC; actives raise or lower the signal. Put shortly: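 ELISA readout of E-selectin, 24 h post-dose, HUVEC + PBMC co-culture (LPS system). Gain or loss of signal vs DMSO baseline, bidirectional fit.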
For the compound `CN(C(=O)C(F)(F)C(F)(F)C(F)(F)F)[Si](C)(C)C`, the result was inactive.
Turning to `C=C(C)C(=O)OCC(F)(F)C(F)(F)C(F)(F)C(F)F`, the outcome was inactive.
Same read-out and setting: in the case of `NC(=O)C(F)(F)C(F)(F)C(F)(F)C(F)(F)C(N)=O` it was “inactive”; in that of `O=C(O)C(F)(F)C(F)(F)C(F)(F)OC(F)(F)F`, “inactive”.
On to `FC(F)(F)C(F)(F)C(F)(F)CC1CO1` (stereo unspecified), for which the outcome was inactive.
For the compound `FC(F)(F)C(F)(F)C(F)(F)C(F)(F)C(F)(F)C(F)(F)CC[Si](Cl)(Cl)Cl`, the outcome was inactive.
On the same count and under the same terms, the same measure for `NC(=O)C(F)(F)C(F)(F)C(F)(F)C(F)F`: “inactive”; for `OCCCCC(F)(F)C(F)(F)C(F)(F)C(F)(F)F`: “inactive”; for `OCC(F)(F)C(F)(F)C(F)(F)C(F)(F)C(F)(F)C(F)(F)CO`: “inactive”.
Same read-out and setting: in the case of `C=CC(=O)OCCC(F)(F)C(F)(F)C(F)(F)C(F)(F)F` it was “inactive”; in that of `O=S(=O)(O)CCC(F)(F)C(F)(F)C(F)(F)C(F)(F)F`, “inactive”.
As to `O=C(O)C(F)(F)C(F)(F)C(F)(F)C(=O)O`, the result was inactive.
As to `NC(O)(C(F)(F)F)C(F)(F)F`, the result was inactive.
Take `OCCCC(F)(F)C(F)(F)C(F)(F)C(F)(F)C(F)(F)C(F)(F)C(F)(F)C(F)(F)F`: the AC50 was 15.3 µM (active) and 30 µM (active).
As for `O=C(O)C(F)(F)OC(F)(F)C(F)(F)OC(F)(F)C(F)(F)OC(F)(F)F`, the result was inactive.
Still for that read-out and setting: in the case of `O=C(O)CCC(F)(F)C(F)(F)C(F)(F)F` it was “inactive”.
Still for that read-out and setting: the same measure for `OCC(O)CC(F)(F)C(F)(F)C(F)(F)C(F)(F)C(F)(F)C(F)(F)C(F)(F)C(F)(F)F` (stereo unspecified): “inactive”; for `NC(=O)C(F)(F)C(F)(F)C(F)(F)F`: “inactive”.
For the compound `O=S(=O)(Cl)C(F)(F)C(F)(F)C(F)(F)C(F)(F)C(F)(F)C(F)(F)C(F)(F)C(F)(F)F`, the result was inactive.
Consider `NCC(F)(F)C(F)(F)C(F)(F)C(F)(F)C(F)(F)C(F)(F)F`, for which the result was inactive.
With `COC(F)(C(F)F)C(F)(F)F` (stereo unspecified), the outcome was inactive.
Same read-out and setting: in the case of `OCC(O)CC(F)(F)C(F)(F)C(F)(F)C(F)(F)F` (stereo unspecified) it was “inactive”; in that of `C[Si](Cl)(Cl)CCC(F)(F)C(F)(F)C(F)(F)C(F)(F)C(F)(F)C(F)(F)F`, “inactive”.
The same measure, in the same setting: the same measure for `CO[Si](C)(CCC(F)(F)C(F)(F)C(F)(F)C(F)(F)C(F)(F)C(F)(F)F)OC`: “inactive”; for `O=S(=O)(O)CCC(F)(F)C(F)(F)C(F)(F)C(F)(F)C(F)(F)C(F)(F)C(F)(F)C(F)(F)F`: “inactive”.
For `C=CC(=O)OCC(F)(F)C(F)(F)C(F)(F)COC(=O)C=C`, the half-maximal activity concentration (AC50) is 16.1 µM (active) and 13.1 µM (active).
With `O=C(O)C(F)(F)C(F)(F)C(F)(F)C(F)(F)C(F)(F)C(F)(F)C(F)F`, the outcome was inactive.
On to `CCN=C1C=CC(=C(c2ccc(N(CC)CC)cc2)c2ccc(N(CC)CC)cc2)c2ccccc21`, for which the AC50 is 974 nM (active) and 574 nM (active).
In the case of `OCC(F)(F)C(F)(F)C(F)(F)CO`, the result was inactive.
With `CCOC(=O)CC(=O)C(F)(F)C(F)(F)F`, the outcome was inactive.
Still for that read-out and setting: the same measure for `NC(=O)C(F)(F)C(F)(F)C(F)(F)C(F)(F)C(F)(F)C(F)(F)C(F)(F)F`: “inactive”; for `OC(O)C(F)(F)C(F)(F)F`: “inactive”; for `O=C(Cl)C(F)(F)C(F)(F)C(F)(F)C(F)(F)C(F)(F)C(F)(F)C(F)(F)F`: “inactive”.

Read-out in a further assay: Interleukin-8 (IL8), CXCL8 (gene 3576)
Put plainly: BSK_LPS_IL8: BioMAP Diversity Plus: LPS Assay for Interleukin-8 (IL8) Biomarker Activity (AID 2283078). The note with it: primary human HUVEC with PBMC; actives raise or lower the signal. Put shortly: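 HUVEC + PBMC co-culture, LPS-activated; test chemicals dosed, IL-8 read by ELISA at 24 h. Bidirectional curve fit vs DMSO baseline (gain or loss of signal).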
In the case of `CN(C(=O)C(F)(F)C(F)(F)C(F)(F)F)[Si](C)(C)C`, the outcome was inactive.
Same read-out and setting: the same measure for `C=C(C)C(=O)OCC(F)(F)C(F)(F)C(F)(F)C(F)F`: “inactive”; for `NC(=O)C(F)(F)C(F)(F)C(F)(F)C(F)(F)C(N)=O`: “inactive”.
On the same count and under the same terms, the same measure for `O=C(O)C(F)(F)C(F)(F)C(F)(F)OC(F)(F)F`: “inactive”; for `FC(F)(F)C(F)(F)C(F)(F)CC1CO1` (stereo unspecified): “inactive”.
Still for that read-out and setting: in the case of `FC(F)(F)C(F)(F)C(F)(F)C(F)(F)C(F)(F)C(F)(F)CC[Si](Cl)(Cl)Cl` it was “inactive”.
In the case of `NC(=O)C(F)(F)C(F)(F)C(F)(F)C(F)F`, the AC50 was 22.7 µM (active) and the result was inactive.
Turning to `OCCCCC(F)(F)C(F)(F)C(F)(F)C(F)(F)F`, the result was inactive.
For `OCC(F)(F)C(F)(F)C(F)(F)C(F)(F)C(F)(F)C(F)(F)CO`, the outcome was inactive.
Turning to `C=CC(=O)OCCC(F)(F)C(F)(F)C(F)(F)C(F)(F)F`, the result was inactive.
Same read-out and setting: the same measure for `O=S(=O)(O)CCC(F)(F)C(F)(F)C(F)(F)C(F)(F)F`: “inactive”; for `O=C(O)C(F)(F)C(F)(F)C(F)(F)C(=O)O`: “inactive”.
Turning to `NC(O)(C(F)(F)F)C(F)(F)F`, the half-maximal activity concentration (AC50) was 5.33 µM (active) and the result was inactive.
As to `OCCCC(F)(F)C(F)(F)C(F)(F)C(F)(F)C(F)(F)C(F)(F)C(F)(F)C(F)(F)F`, the concentration at half-maximal activity (AC50) is 45.9 µM (active) and 42.5 µM (active).
Turning to `O=C(O)C(F)(F)OC(F)(F)C(F)(F)OC(F)(F)C(F)(F)OC(F)(F)F`, the concentration at half-maximal activity (AC50) is 9.98 µM (active) and 20 µM (active); the outcome was inactive.
With `O=C(O)CCC(F)(F)C(F)(F)C(F)(F)F`, the result was inactive.
The same measure, in the same setting: the same measure for `OCC(O)CC(F)(F)C(F)(F)C(F)(F)C(F)(F)C(F)(F)C(F)(F)C(F)(F)C(F)(F)F` (stereo unspecified): “inactive”; for `NC(=O)C(F)(F)C(F)(F)C(F)(F)F`: “inactive”.
As for `O=S(=O)(Cl)C(F)(F)C(F)(F)C(F)(F)C(F)(F)C(F)(F)C(F)(F)C(F)(F)C(F)(F)F`, the AC50 was 30 µM (active).
`NCC(F)(F)C(F)(F)C(F)(F)C(F)(F)C(F)(F)C(F)(F)F`: the outcome was inactive.
On the same count and under the same terms, in the case of `COC(F)(C(F)F)C(F)(F)F` (stereo unspecified) it was “inactive”; in that of `OCC(O)CC(F)(F)C(F)(F)C(F)(F)C(F)(F)F` (stereo unspecified), “inactive”.
On the same count and under the same terms, the same measure for `C[Si](Cl)(Cl)CCC(F)(F)C(F)(F)C(F)(F)C(F)(F)C(F)(F)C(F)(F)F`: “inactive”; for `CO[Si](C)(CCC(F)(F)C(F)(F)C(F)(F)C(F)(F)C(F)(F)C(F)(F)F)OC`: “inactive”; for `O=S(=O)(O)CCC(F)(F)C(F)(F)C(F)(F)C(F)(F)C(F)(F)C(F)(F)C(F)(F)C(F)(F)F`: “inactive”.
With `C=CC(=O)OCC(F)(F)C(F)(F)C(F)(F)COC(=O)C=C`, the AC50 was 15.9 µM (active) and 14.8 µM (active).
In the case of `O=C(O)C(F)(F)C(F)(F)C(F)(F)C(F)(F)C(F)(F)C(F)(F)C(F)F`, the AC50 is 30 µM (active) and the outcome was inactive.
As for `CCN=C1C=CC(=C(c2ccc(N(CC)CC)cc2)c2ccc(N(CC)CC)cc2)c2ccccc21`, the AC50 is 782 nM (active) and 483 nM (active).
For `OCC(F)(F)C(F)(F)C(F)(F)CO`, the result was inactive.
Regarding `CCOC(=O)CC(=O)C(F)(F)C(F)(F)F`, the outcome was inactive.
On to `NC(=O)C(F)(F)C(F)(F)C(F)(F)C(F)(F)C(F)(F)C(F)(F)C(F)(F)F`, for which the result was inactive.
Turning to `OC(O)C(F)(F)C(F)(F)F`, the outcome was inactive.
Consider `O=C(Cl)C(F)(F)C(F)(F)C(F)(F)C(F)(F)C(F)(F)C(F)(F)C(F)(F)F`, for which the AC50 is 20.2 µM (active) and 16.6 µM (active); the result was inactive.

These data come from PubChem BioAssay (EPA / NIEHS).
